# In PubChem BioAssay (Tox21):
# Records with an inconclusive call do not appear. The source made the active and inactive calls. Calls follow the shape of the dose curve; as a rule, active = well fitted cell-killing curve with a large enough effect in the repeat runs; inconclusive = weak or mixed curves, or effect the other way; inactive = no such curve, though single readings can be large or run the other way.
# Test: qHTS assay to identify small molecule antagonists of the vitamin D receptor (VDR) signaling pathway - cell viability counter screen (AID 743225); also: nearly all actives have a fitted effect of over 50% in size
# Conditions: VDR-bla HEK293T viability, CellTiter-Glo luminescence, 16 h; series mostly up to 61 µM; viability change, negative = cytotoxic: at the top concentration
# Text: U.S. Tox21 Program National Center for Advancing Translational Sciences [NCATS] NIH Chemical Genomics Center [NCGC] U.S. Environmental Protection Agency [EPA] National Institutes of Environmental Health Sciences [NIEHS] National Toxicology Program [NTP] U.S. Food and Drug Administration [FDA] Tox21 Assay Overview: The vitamin D receptor (VDR), a member of nuclear hormone receptor superfamily, plays a critical role in calcium homeostasis and bone metabolism. It is also involved in cell differentiation and growth, and thrombogenicity. To identify the compounds that inhibit VDR signaling, the VDR-UAS-bla HEK 293T cell line (Invitrogen, Carlsbad, CA, USA) containing a beta-lactamase reporter gene under the control of an upstream activator sequence (UAS) was used to screen the Tox21 10K compound library. The cytotoxicity of the Tox21 compound library against the VDR-bla cell line was tested in parallel by measuring the cell viability using CellTiter-Glo assay (Promega, Madison, WI) in the same wells.
# Tox21 Assay Protocol Summary: VDR-bla cells were dispensed at 2,000 cells/5 uL of assay medium per well into black wall/clear-bottom 1536-well plates using a Multidrop Combi (Thermo Fisher Scientific, Waltham, MA) dispenser. After the assay plates were incubated at a 37C and 5% CO2 for 4 h, 23 nL of compounds dissolved in DMSO, positive controls or DMSO only was transferred to the assay plate by a Pintool station (Kalypsys, San Diego, CA), followed by addition of 1 uL of 1-alpha, 25-Dihydroxy Vitamin D3 (3 nM, final concentration in the wells) using a Bioraptr Flying Reagent Dispenser (FRD) workstation (Beckman Coulter, Indianapolis, IN). The plates were incubated at 37C and 5% CO2 for 16 h, and then 1 uL of LiveBLAzerTM B/G FRET substrate was added using a Bioraptr FRD. The plates were incubated at room temperature for 2 h and fluorescence intensity was measured by an Envision plate reader (PerkinElmer, Shelton, CT). For cell viability readout that measures cytotoxicity, 3 ul/well of CellTiter-Glo reagent was added into the assay plates using a Bioraptr FRD. After 30 min incubation at room temperature, the luminescence intensity in the plates was measured using a ViewLux plate reader (PerkinElmer).
# % is scaled to controls: 0 for no effect and ±100 for the full control effect.
row,SMILES,"viability change, negative = cytotoxic"
1,CC(C)CCCC(C)(C)O,5.81% (inactive)
2,NS(=O)(=O)c1cc2c(cc1Cl)CN(C1CCCCC1)C2=O,0.457% (inactive)
3,CCN1CCc2nc(N)oc2CC1,-7.29% (inactive)
4,CC(S)C(=O)NCC(=O)O (stereo not given),2.59% (inactive)
5,Oc1cn2c(n1)Nc1ccc(Cl)c(Cl)c1C2,-2.02% [at 28.5 µM] (inactive)
6,BrCCCCCBr,-13% [at 78.8 µM] (inactive)
7,CCOC(=O)c1ncn2c1CN(C)C(=O)c1cc(F)ccc1-2,-7.05% (inactive)
8,Nc1ccc([N+](=O)[O-])c(N)c1,8.11% (inactive)
9,CCC(C)NC(N)=O (stereo not given),0.713% (inactive)
10,Nc1ccc2cc(S(=O)(=O)O)cc(O)c2c1,-13.1% (inactive)
11,CCO[Si](CCCS)(OCC)OCC,11.4% (inactive)
12,Cc1cc2cc3c(C)cc(=O)oc3c(C)c2o1,-8.02% (inactive)
13,O=S(=O)(O)c1cc(O)c2ccc(Nc3ccccc3)cc2c1,13.2% (inactive)
14,CC(C)NCC(O)COc1ccc(COCCOC(C)C)cc1 (stereo not given),0.191% (inactive)
15,FC(F)(F)c1ccccc1-n1ccnc1,1.47% (inactive)
16,C[C@H](CCC(=O)O)[C@H]1CC[C@H]2[C@@H]3C(=O)C[C@@H]4CC(=O)CC[C@]4(C)[C@H]3CC(=O)[C@]12C,12.4% (inactive)
17,CC(=O)/C=C/C1C(C)=CCC(C)C1(C)C (stereo not given),1.6% (inactive)
18,O=C1O[C@@H]2[C@@H](O)[C@H](O)O[C@@H]2[C@H]1O,4.22% (inactive)
19,CCCOC(=O)C(C)O (stereo not given),9.37% [at 78.8 µM] (inactive)
20,CCNC(=O)C1CC(C)CCC1C(C)C (stereo not given),1.36% (inactive)

row,SMILES,"viability change, negative = cytotoxic"
1,Oc1ccccc1-c1nnco1,13% (inactive)
2,COc1ccc(-c2cc(=O)c3c(O)cc(O[C@@H]4O[C@H](CO[C@@H]5O[C@@H](C)[C@H](O)[C@@H](O)[C@H]5O)[C@@H](O)[C@H](O)[C@H]4O)cc3o2)cc1O,5.11% (inactive)
3,O=S(=O)(O)CCN1CCN(CCO)CC1,0.681% (inactive)
4,CCOc1cc([N+](=O)[O-])c(OCC)cc1N1CCOCC1,0.174% (inactive)
5,Brc1ccc(-c2ccccc2)cc1,9.11% (inactive)
6,O=C(NCCN1CCOCC1)c1ccc(Cl)cc1,-5.56% (inactive)
7,NS(=O)(=O)c1ccc(NC(=O)CCC(=O)O)cc1,6.06% (inactive)
8,CCCCCCOC(=O)CC,-15.9% (inactive)
9,C[C@H](N)[C@H](O)c1cccc(O)c1,-2.9% (inactive)
10,CC(C)CCCCOC(=O)c1ccccc1C(=O)OCCCCC(C)C,-6.45% (inactive)
11,C[Si](C)(C)C,9.87% (inactive)
12,Cc1ccccc1OCC(O)CO (stereo not given),-1.17% (inactive)
13,C=COCCOCCOCCOC=C,4.74% (inactive)
14,CC(C)CC(C)CC(C)CC(C)COC(=O)c1ccccc1C(=O)OCC(C)CC(C)CC(C)CC(C)C (stereo not given),-7.01% (inactive)
15,COc1cc2c(cc1OC)C(=O)CC2,14.3% (inactive)
16,ClCCCl,6.16% (inactive)
17,O=C(NCCc1c[nH]c2ccccc12)c1cccnc1,0.953% (inactive)
18,CC(C)C[C@H](NC(=O)CNC(=O)[C@H](Cc1ccc(O)cc1)NC(=O)[C@H](CO)NC(=O)[C@H](Cc1c[nH]c2ccccc12)NC(=O)[C@H](Cc1cnc[nH]1)NC(=O)[C@@H]1CCC(=O)N1)C(=O)N[C@@H](CCCN=C(N)N)C(=O)N1CCC[C@H]1C(=O)NCC(N)=O (stereo in doubt),14.4% (inactive)
19,CC1=C(C(=O)O)N2C(=O)[C@@H](NC(=O)[C@H](N)c3ccc(O)cc3)[C@H]2SC1,-17.5% (inactive)
20,N[C@@H](CCC(=O)Nc1ccc([N+](=O)[O-])cc1)C(=O)O,0.583% (inactive)
